# Assay outcomes from PubChem.
# An excerpt weighted towards active compounds, which were near 6.1% of everything screened.
# D1 antag: blocks dopamine activation of the human D1 receptor. activity change, negative = inhibition, % at 10 µM. P21728. HEK293 TREx D1 cells, calcium flux, dopamine EC80; stronger effect = lower value. 360,000 tested, 3.2% active. AID 504652; in the data active = activity change below about -30%
# Target sequence (P21728 whole entry, looked up): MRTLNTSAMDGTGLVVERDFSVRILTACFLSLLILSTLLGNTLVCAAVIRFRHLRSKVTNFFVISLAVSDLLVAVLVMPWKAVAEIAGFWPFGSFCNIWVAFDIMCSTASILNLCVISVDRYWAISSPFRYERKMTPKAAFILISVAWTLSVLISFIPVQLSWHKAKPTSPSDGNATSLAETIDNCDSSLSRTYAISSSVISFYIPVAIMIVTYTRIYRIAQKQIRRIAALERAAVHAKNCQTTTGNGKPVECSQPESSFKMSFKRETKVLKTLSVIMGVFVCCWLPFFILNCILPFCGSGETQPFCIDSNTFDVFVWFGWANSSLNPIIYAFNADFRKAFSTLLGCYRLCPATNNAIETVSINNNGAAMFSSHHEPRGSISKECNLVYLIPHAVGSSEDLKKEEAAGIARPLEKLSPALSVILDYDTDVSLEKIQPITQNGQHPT
#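 HEK293 T-REx cells expressing inducible, force-coupled D1 receptor; no-wash Ca dye, 30–90 min RT. Cmpd → 180 s read at 1 Hz → EC80 DA → 180 s read.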
# ERG Ets-DNA blk: inhibitors of human ERG Ets domain-DNA interaction. P11308. fluorescence polarization, His-ERG Ets domain / labelled DNA. Potency, µM (top dose mostly 76.9 µM), most hits filed as inhibitors. 370,000 tested, 0.028% active. AID 624246; active = well fitted inhibition curve with a large enough effect in the polarisation, with a control signal flat; inconclusive = small, poorly fitted or top-dose-only effect, or effect the other way, or a change in a side signal; inactive = no such curve, though single readings can be large or run the other way; the % refers to the polarisation;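 note: polarization taken with two DNA probes labelled with fluorescein and Texas red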
#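 His-tagged ERG Ets domain (1 uM in the protein solution; 300mM KCl, 50mM Tris-HCl, 1mM EDTA, 1mM DTT, pH 7.5) received compound, then a probe mix of 5 nM fluorescein-DNA and 100nM Texas-615-DNA. Fluorescence polarization was read for both dyes.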
# D1 agonist: human D1 receptor agonism. HEK293 T-REx D1 cells, calcium flux, agonist mode. activation, % at 2 µM. 360,000 tested, 1% active. AID 504660; in the data active = activation above about 30%
#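 Tetracycline-induced HEK293 TREx D1 cells, force-coupled to calcium signalling, were dye-loaded with a no-wash calcium kit. Compound was pin-added after a 10 s baseline. Fluorescence was read kinetically at 1 cycle/s for 180 s, with calcium rises flagged as agonism.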
# D3 ag: D3 dopamine receptor (human) agonism. P35462. D3R DiscoveRx beta-arrestin cells, luminescence, 90 min. max activation, %. 410,000 tested, 0.58% active. AID 652048; in the data active = max activation above about 30%
#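 Cells at 1500/well, incubated overnight, then treated with pinned compounds (dopamine as control) for 90 min at 37 degrees C. DiscoveRx reagent added for 30 - 60 minutes at room temperature; luminescence read.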
# D1 PAM: enhances dopamine response at the human D1 receptor; HEK293 TREx D1 cells, calcium flux, dopamine EC20 potentiation; P21728; 360,000 tested, 0.036% active; potentiation, % at 10 µM; in the data active = potentiation above about 30%
# DRD3 antagonist: blocks the human D3 dopamine receptor; D3R cells, DiscoveRx beta-arrestin luminescence, antagonist mode; stronger effect = lower value; max response, negative = inhibition, %; P35462; 360,000 tested, 2.5% active; in the data active = max response below about -50%; inconclusive = no clear call, values can overlap the other calls
#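 Cells plated overnight at 1500 cells/well, then exposed to library compounds with dopamine controls for 90 minutes at 37 degrees C. DiscoveRx reagent added for 30–60 minutes at room temperature; luminescence read, quantitative HTS format.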
# Numbers stand for hits; – = inactive; ? = inconclusive; · = no result given; ! = a repeat was not active.
SMILES,D1 antag,ERG Ets-DNA blk,D1 agonist,D3 ag,D1 PAM,DRD3 antagonist
COc1ccc(CCNCC(=O)Nc2ccc(C)c(S(=O)(=O)N(C)C)c2)cc1,–,–,–,–,–,-52
CCC(c1nnnn1-c1ccc2c(c1)OCCO2)N1CCN(c2ccccc2OC)CC1 (stereo not given),·,·,·,–,·,–
O=C(Nc1ccccc1-c1ccccc1)NC1CC2CCCC(C1)N2Cc1ccc(F)cc1 (stereo not given),–,–,–,–,–,-101.4
CCC(C)[C@H]1CNCCN1CCC12CC3CC(CC(C3)C1)C2 (stereo not given in full),·,–,–,–,–,–
C=CCc1cc(OC)ccc1OCCOCCN1CCc2ccccc2C1,-43,–,–,–,–,-88
CC1CCN(CCOc2cc(Cl)ccc2Cl)CC1,-59,–,–,–,–,?
CC1CCCC(C)N1C(=O)Cn1cc(/C=C2/C(=O)Nc3ccccc32)c2ccccc21 (stereo not given),·,–,–,–,–,?
Cc1ccc(C)c(NC(=S)NC(NC(=O)OCc2ccccc2)C(Cl)(Cl)Cl)c1 (stereo not given),–,·,–,–,–,?
CCC(C)NS(=O)(=O)c1ccc(OCC(=O)Nc2ccc3c(c2)OCCO3)cc1 (stereo not given),-43,·,–,–,–,–
C[N+](C)(C)CC/C=C1/c2ccccc2CSc2ccccc21,–,–,–,–,–,–
CSc1cccc(CN2CCN(Cc3ccccc3)C(CCO)C2)c1 (stereo not given),–,–,–,–,–,-54
O=C(Nc1scc(-c2cccs2)c1C(=O)O)c1cccs1,-84.2,–,–,–,–,?
N#Cc1c(NC(=O)c2ccc(Cn3cc(Br)cn3)o2)sc2c1CCCCC2,–,–,–,–,–,–
CCN(CC)c1ccc(C(=O)NNC(=O)CCl)cc1,–,–,–,–,–,-125.6
Cc1occc(=O)c1OC(=O)Nc1ccc(Cl)c(Cl)c1,-47,–,–,–,–,–
Cc1ccc2nc(C(C)(C)C)c(Cc3ccsc3)n2c1,·,·,·,–,·,-107
COc1ccc(N(CC(=O)Nc2cccc(C)c2)S(=O)(=O)c2c(C)noc2C)cc1,–,–,–,–,–,–
COC(=O)c1cc2ccc(OC)cc2c2cc(OC)c(OC)cc12,·,–,·,80,·,–
COc1ccc(NC(=O)c2ccc(CN3CCN(c4ccccc4)CC3)cc2)cc1,–,–,–,–,–,?
CSc1nn(-c2ccc(C(=O)OC(C(=O)NC(N)=O)C(C)C)cc2)c(=S)s1 (stereo not given),–,–,–,–,–,–
Cc1nnc(NC(=O)c2ccc(S(=O)(=O)N3CC(C)OC(C)C3)cc2)o1 (stereo not given),–,–,–,–,–,–
COc1cc(-c2ccno2)ccc1S(=O)(=O)N1CCN(c2ccccc2F)CC1,–,–,–,–,–,·
CCOc1ccccc1-c1nc(CN2CCCN(C(=O)c3ccco3)CC2)c(C)o1,-67,–,–,–,–,-79
NCCCCCc1cn([C@@H](CCC(=O)O)C(=O)NCCCCCCCCCCC(=O)N2CCNCC2)nn1,–,–,–,–,–,–
Cc1ccc(NS(=O)(=O)c2cc(C(=O)N3CCN(CCO)CC3)ccc2C)cc1,–,–,–,–,–,–
SMILES,D1 antag,ERG Ets-DNA blk,D1 agonist,D3 ag,D1 PAM,DRD3 antagonist
COc1ccc(Br)cc1CNc1ccc2[nH]c(=O)[nH]c2c1,·,–,–,–,–,–
Cc1ccc(CNC(=O)Cn2c(=O)cc(C)c3c(C)nn(-c4cccc(F)c4)c32)cc1,–,–,–,–,–,·
Nc1ccc(S(=O)(=O)c2ccc(N)nc2)cc1,·,–,·,–,·,–
COc1ccc(Nc2oc(-c3ccco3)nc2S(=O)(=O)c2ccc(F)cc2)cc1,–,–,–,–,–,–
CC(C)(C)OC(=O)N(CCc1ccccc1)Cc1ccccc1OCc1cccc(NC(=O)C2CC2)c1,·,–,·,–,·,–
Cc1cccc(N2CCN(CC(O)COc3ccccc3)CC2)c1 (stereo not given),·,–,·,–,·,-71
Cc1ccc(S(=O)(=O)NC2=C(N3CCN(c4ccccc4F)CC3)C(=O)c3ccccc3C2=O)cc1,–,–,–,–,–,-67!
COc1ccc(-c2nn(C)c3sc(C(=O)N4CCN(c5ccccc5F)CC4)cc23)cc1OC,–,–,–,–,–,·
COC(=O)c1c(SC)nc2ccccc2c1OCc1ccc(Br)cc1,–,–,–,–,–,·
Nc1nonc1-n1nnc(C(=O)N/N=C/c2ccccc2)c1CSc1ccc(Cl)cc1,-46,–,–,–,–,–
O=C(N/N=C/c1ccc([N+](=O)[O-])cc1)c1cc(-c2ccc3c(c2)OCO3)n[nH]1,–,–,–,–,–,–
O=C(NC(c1ccccc1)c1ccc2ccccc2n1)C1CCN(Cc2ccc(Cl)c(Cl)c2)CC1 (stereo not given),·,·,·,–,·,-124
Cc1cc(C)cc(OCCSc2nc3ccc(NC(=O)c4ccc5c(c4)OCO5)cc3s2)c1,–,–,–,–,–,·
Cc1ccccc1OCC(=O)Nc1ccccc1C(=O)OCc1cc(=O)n2c(C)csc2n1,-39.7,–,–,–,–,·
CN(Cc1cccs1)C(=O)/C=C/c1ccccc1[N+](=O)[O-],-41,–,–,–,–,–
COc1ccc(Cn2c(S(=O)(=O)CC(N)=O)nc3ccccc32)cc1[N+](=O)[O-],–,·,–,·,–,·
Cc1cc(Br)ccc1OCCOCCN1CCCC1,–,–,–,–,–,-73.1
COc1ccccc1C(=O)NCC(=O)N1CCN(C/C=C/c2ccccc2)CC1,·,–,·,–,·,–
CCn1c(CNC(=O)Cc2ccc(OC)cc2)nnc1SCC(=O)NC1CCCCC1,-39,–,–,–,–,–
CCCOc1ccccc1C(=O)Nc1nc2c(s1)CCCC2,–,–,–,–,–,·
Nc1nnc(SCC(=O)Nc2ccc(N3CCOCC3)c(Cl)c2)s1,-36.6,–,–,–,–,–
CC(=O)Nc1cccc(NC(=O)c2ccccc2Cl)c1,·,·,·,–,·,-54.6
Cc1cc(C)nc(SCC(=O)N2CCOCC2)n1,–,·,–,–,–,-54
CCc1c(C(=O)NNC(=S)Nc2ccc(S(=O)(=O)Nc3ncccn3)cc2)csc1C,–,–,–,–,–,–
